Test systems include DU-145 prostate; K-562 leukemia; MALME-3M melanoma; MDA-MB-231 breast; RXF 393 renal; SF-268 CNS; SF-295 CNS; SF-539 CNS; UACC-257 melanoma; M14 melanoma.
Common to all, as to test: NCI-60 one-dose screen, 48 h (100 = growth as untreated, 0 = no growth, -100 = all killed)
Holding throughout (conditions): 10 µM unless noted

The panel holds about 83,000 compounds, 20% with a hit somewhere; the sample as a whole holds those more often.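 Negative percent growth values reflect cell death: -40 means 40% of the cells present at the start died, and -100 means all died.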 Values without a mark were called inactive. Active and inactive are the calls of the source. The calls were made as follows: active = growth percent below 10; inactive = the rest.

Take `CCN1C(=O)N(CC)C2C1NN=c1s/c(=C\c3cccnc3)c(=O)n12` (stereo not given): the growth is 17% with DU-145 prostate; 9.64% (active) with K-562 leukemia; 61.8% in the test on MALME-3M melanoma; 46.5% in the test with MDA-MB-231 breast; 0.531% (active) in the test with RXF 393 renal; 49.4% with SF-268 CNS. Further, the growth in the test on SF-295 CNS is 11.9%; in the test on SF-539 CNS, -13.3% (active); in the test on UACC-257 melanoma, 68%; in the test on M14 melanoma, 0.469% (active).
For `N#C/C(=C1C=C/C(=N/O)C(Cl)=C/1)c1ccc(Cl)cc1`, the growth is 35.5% in the test with DU-145 prostate; 42.6% with K-562 leukemia; 112% with MALME-3M melanoma; 61.4% with MDA-MB-231 breast; 81.9% in the test with RXF 393 renal; 54.5% in the test on SF-268 CNS. Moreover, the growth with SF-295 CNS is 141%; in the test on SF-539 CNS, 18.8%; in the test on UACC-257 melanoma it was 76.2%; in the test on M14 melanoma it was 85.1%.
For `C=C1CCC2C3(C)COC(c4c(OC)cccc4OC)OC3CCC2(C)C1C/C=C1/C(=O)OCC1O` (stereo not given), the growth in the test with DU-145 prostate was 21%; with K-562 leukemia it was 37.9%; in the test with MALME-3M melanoma it was 109%; in the test on MDA-MB-231 breast, 86.7%; in the test on RXF 393 renal, -28.7% (active); in the test on SF-268 CNS it was 67%. For the same compound, the growth is 85.1% with SF-295 CNS, 66.7% with SF-539 CNS, 59.6% with UACC-257 melanoma and 39.9% in the test with M14 melanoma.
Regarding `COc1cc(C(=O)/C=C/c2ccc3nc(-c4cc(F)cc(F)c4)sc3c2)cc(OC)c1OC`, the growth in the test with DU-145 prostate is 112%; in the test on K-562 leukemia it was 100%; in the test on MALME-3M melanoma it was 86.6%; in the test on MDA-MB-231 breast it was 84.2%; in the test with RXF 393 renal, 110%; in the test on SF-268 CNS it was 97.3%. Moreover, the growth is 94.2% in the test with SF-295 CNS, 92.4% in the test with SF-539 CNS, 103% in the test with UACC-257 melanoma and 97.1% with M14 melanoma.
With `ClC(Cl)c1nc(-c2cccnc2)n2nc(-c3ccccc3)cc2n1`, the growth in the test with DU-145 prostate was -21.7% (active); in the test on K-562 leukemia, 6.07% (active); with MALME-3M melanoma, -4.43% (active); with MDA-MB-231 breast, 17.3%; in the test on RXF 393 renal, -51% (active); in the test with SF-268 CNS it was 23%. Also, the growth in the test on SF-295 CNS was 0.57% (active); in the test with SF-539 CNS, 60.8%; with UACC-257 melanoma it was 96.4%; in the test on M14 melanoma it was 71%.
As to `Brc1ccc(-c2[nH]ncc2-c2c[nH]c3ccccc23)cc1`, the growth is 108% with DU-145 prostate; 88.4% with K-562 leukemia; 90.6% with MALME-3M melanoma; 67.7% with MDA-MB-231 breast; 103% with RXF 393 renal; 89% with SF-268 CNS. Further, the growth was 96.2% with SF-295 CNS, 93.3% in the test on SF-539 CNS, 91.6% with UACC-257 melanoma and 89.7% in the test with M14 melanoma.
As for `CC(C)C(C(=O)NCCN1CCOCC1)N1C(=O)/C(=C/c2ccc(Br)cc2)SC1=S` (stereo not given), the growth was 108% with DU-145 prostate; 96% with K-562 leukemia; 106% in the test with MALME-3M melanoma; 108% with MDA-MB-231 breast; 125% with RXF 393 renal; 94.2% in the test on SF-268 CNS. Also, the growth with SF-295 CNS was 102%; with SF-539 CNS, 98.6%; in the test with UACC-257 melanoma it was 106%; in the test on M14 melanoma, 90.7%.
As for `CC1=C(C#N)C(=O)NC(C)C1` (stereo not given), the growth in the test with DU-145 prostate was 111%; in the test on K-562 leukemia it was 116%; with MALME-3M melanoma, 102%; in the test on MDA-MB-231 breast it was 105%; in the test with RXF 393 renal, 107%; in the test with SF-268 CNS, 104%. Moreover, the growth was 99.9% in the test on SF-295 CNS, 97.9% with SF-539 CNS, 102% in the test on UACC-257 melanoma and 96.2% in the test on M14 melanoma.
Turning to `O=C(CN1CCN(c2cc3c(cc2F)c(=O)c(C(=O)N/N=C/c2ccccc2O)cn3C2CC2)CC1)N/N=C\c1ccccc1O`, the growth with DU-145 prostate is 21.2%; with K-562 leukemia, 8.3% (active); in the test with MALME-3M melanoma it was 22.3%; with MDA-MB-231 breast, 25.3%; in the test with RXF 393 renal it was 27.9%; with SF-268 CNS it was 16.6%. Moreover, the growth in the test on SF-295 CNS was 21.5%; in the test on SF-539 CNS it was 11.1%; in the test on UACC-257 melanoma it was 20%; with M14 melanoma, -27.6% (active).
Consider `NC(N)=N/N=C/c1ccc(-c2ccc(-c3cc(Cl)cc(Cl)c3)s2)cc1`, for which the growth in the test with DU-145 prostate is -45.9% (active); with K-562 leukemia, -25.2% (active); in the test with MALME-3M melanoma it was 100%; in the test on MDA-MB-231 breast it was -30.4% (active); with RXF 393 renal, 27.4%; in the test with SF-268 CNS, 73.5%. The growth with SF-295 CNS was 75.9%; with SF-539 CNS it was -3.6% (active); in the test with UACC-257 melanoma, 106%; in the test on M14 melanoma, 93.9%.
As to `N[C@H]1CN(C(=O)c2cc3cc(Br)c(F)c(F)c3[nH]2)C[C@@H]1O`, the growth in the test with DU-145 prostate was 112%; in the test on K-562 leukemia it was 104%; in the test with MALME-3M melanoma, 101%; in the test on MDA-MB-231 breast, 92%; with RXF 393 renal, 103%; with SF-268 CNS it was 88.5%. Besides, the growth in the test on SF-295 CNS was 104%; with SF-539 CNS, 96%; in the test on UACC-257 melanoma, -76.6% (active); in the test with M14 melanoma, 97.2%.
On to `CC(C)(C)n1cc(-c2ccnc(NCCCNS(=O)(=O)c3ccc(F)cc3)c2)c(-c2cccc(O)c2)n1`, for which the growth in the test on DU-145 prostate was 63.4%; with K-562 leukemia, 9.04% (active); in the test on MALME-3M melanoma it was 38.1%; with MDA-MB-231 breast, 33.2%; in the test with RXF 393 renal, 38.7%; with SF-268 CNS it was 51.4%. Besides, the growth is 26.8% in the test on SF-295 CNS, 28.4% with SF-539 CNS, 50.1% with UACC-257 melanoma and 29% in the test with M14 melanoma.
Regarding `OCc1ncc(-c2ccccc2)s1`, the growth in the test with DU-145 prostate was 107%; in the test on K-562 leukemia it was 93.2%; with MALME-3M melanoma, 94.2%; in the test with MDA-MB-231 breast, 113%; with RXF 393 renal, 122%; with SF-268 CNS, 99.8%. Moreover, the growth is 106% with SF-295 CNS, 98.1% in the test on SF-539 CNS, 105% with UACC-257 melanoma and 93.9% with M14 melanoma.
Consider `CCN(CC)CCC(CNc1ccnc2cc(Cl)ccc12)c1ccccc1` (stereo not given), for which the growth with DU-145 prostate was 89.4%; with K-562 leukemia it was 2.5% (active); in the test with MALME-3M melanoma, -47.1% (active); with MDA-MB-231 breast it was 43%; with RXF 393 renal, -21% (active); in the test on SF-268 CNS, 78.3%. The growth in the test with SF-295 CNS was -21.4% (active); with SF-539 CNS, -15.2% (active); in the test on UACC-257 melanoma, -78.2% (active); with M14 melanoma, -83.9% (active).
For `O=C1c2ccccc2-c2ccccc2C1(Cl)Cl`, the growth in the test on DU-145 prostate was -90.6% (active); with K-562 leukemia, -15.4% (active); in the test on MALME-3M melanoma, -99.4% (active); with MDA-MB-231 breast it was -27.5% (active); in the test on RXF 393 renal, -95.6% (active); in the test on SF-268 CNS it was -83.8% (active). Moreover, the growth with SF-295 CNS was -91% (active); in the test on SF-539 CNS, -94.8% (active); in the test with UACC-257 melanoma, -93% (active); in the test on M14 melanoma it was -69.6% (active).
Take `COc1cc2c(c(OC)c1OC)-c1ccc(N)c(=O)cc1[C@@H](NC(C)=O)CC2`: the growth in the test on DU-145 prostate was -28.8% (active); in the test on K-562 leukemia, 17.3%; in the test with MALME-3M melanoma it was 58.4%; in the test on MDA-MB-231 breast it was -9.55% (active); with RXF 393 renal it was -5.16% (active); in the test on SF-268 CNS it was 17.9%. For the same compound, the growth is 17.7% in the test on SF-295 CNS, -14% (active) in the test on SF-539 CNS, 61.2% in the test on UACC-257 melanoma and -21.8% (active) in the test on M14 melanoma.
With `Nc1ncnc2c1c(-c1ccc(Oc3ccccc3)cc1)nn2C[C@@H]1SSC[C@@H]1O`, the growth is 34% with DU-145 prostate; 2.87% (active) with K-562 leukemia; -7.41% (active) in the test with MALME-3M melanoma; 52% in the test with MDA-MB-231 breast; 37.7% in the test with RXF 393 renal; 29.7% in the test with SF-268 CNS. Also, the growth is 38.3% with SF-295 CNS, 40.9% in the test on SF-539 CNS, 14.6% in the test on UACC-257 melanoma and -85.1% (active) with M14 melanoma.
Regarding `Cc1nc2ncccc2nc1Nc1ccc(S(=O)(=O)Nc2cncs2)cc1`, the growth with DU-145 prostate was 107%; in the test with K-562 leukemia it was 109%; with MALME-3M melanoma it was 103%; with MDA-MB-231 breast, 84%; with RXF 393 renal, 112%; in the test with SF-268 CNS it was 98.2%. In addition, the growth was 107% with SF-295 CNS, 106% in the test on SF-539 CNS, 101% in the test on UACC-257 melanoma and 99.6% with M14 melanoma.
Turning to `Clc1cccc(-c2cc(-c3ccc4c(c3)OCCO4)[nH]n2)c1`, the growth was 38.8% [25 µM] in the test with DU-145 prostate; 12% [25 µM] with K-562 leukemia; 35.4% [25 µM] with MALME-3M melanoma; 32.4% [25 µM] in the test on MDA-MB-231 breast; 8.25% [25 µM] (active) with RXF 393 renal; 53.2% [25 µM] in the test with SF-268 CNS. Further, the growth in the test with SF-295 CNS was 29% [25 µM]; in the test with SF-539 CNS it was 33.6% [25 µM]; with UACC-257 melanoma, 74% [25 µM]; with M14 melanoma, 25% [25 µM].

Source of the values: PubChem BioAssay (NCI).
